From PubChem BioAssay
Only some compounds are listed: those with a hit (about 2.9% of all), similar ones and a draw of the others.
IP6K1 inhibitor = IP6K1 kinase inhibition | AID 1645851 | IP6K1 kinase, ADP-Glo luminescence, 2 h; hits give low values | 0.81% of 140,000 active | Q92551 | activity change, % (series mostly up to about 58 µM); in the data active = activity change below about -25%; note: % is set by controls: 0 for no effect and ±100 for the full control effect
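ADP-Glo luminescence measures ADP made by human IP6K1 during a 2 h RT reaction with ATP/IP6 (mix at 1.3 mM/130 uM); top library doses 57.5 and 19.1 uM final.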
KDM5B inhibitor = blocks human KDM5B histone demethylase activity; AID 1347165; 2.6% of 220,000 active; Potency, µM (top dose mostly 57.7 µM), actives largely listed as inhibitors; KDM5B demethylase, FDH-coupled NADH fluorescence (FDH is formaldehyde dehydrogenase); note: potency is the fitted concentration of half-maximal effect; 0% is about no effect; nearly all actives have a fitted effect of over 70% in size
Target sequence (Q9UGL1 whole entry, looked up): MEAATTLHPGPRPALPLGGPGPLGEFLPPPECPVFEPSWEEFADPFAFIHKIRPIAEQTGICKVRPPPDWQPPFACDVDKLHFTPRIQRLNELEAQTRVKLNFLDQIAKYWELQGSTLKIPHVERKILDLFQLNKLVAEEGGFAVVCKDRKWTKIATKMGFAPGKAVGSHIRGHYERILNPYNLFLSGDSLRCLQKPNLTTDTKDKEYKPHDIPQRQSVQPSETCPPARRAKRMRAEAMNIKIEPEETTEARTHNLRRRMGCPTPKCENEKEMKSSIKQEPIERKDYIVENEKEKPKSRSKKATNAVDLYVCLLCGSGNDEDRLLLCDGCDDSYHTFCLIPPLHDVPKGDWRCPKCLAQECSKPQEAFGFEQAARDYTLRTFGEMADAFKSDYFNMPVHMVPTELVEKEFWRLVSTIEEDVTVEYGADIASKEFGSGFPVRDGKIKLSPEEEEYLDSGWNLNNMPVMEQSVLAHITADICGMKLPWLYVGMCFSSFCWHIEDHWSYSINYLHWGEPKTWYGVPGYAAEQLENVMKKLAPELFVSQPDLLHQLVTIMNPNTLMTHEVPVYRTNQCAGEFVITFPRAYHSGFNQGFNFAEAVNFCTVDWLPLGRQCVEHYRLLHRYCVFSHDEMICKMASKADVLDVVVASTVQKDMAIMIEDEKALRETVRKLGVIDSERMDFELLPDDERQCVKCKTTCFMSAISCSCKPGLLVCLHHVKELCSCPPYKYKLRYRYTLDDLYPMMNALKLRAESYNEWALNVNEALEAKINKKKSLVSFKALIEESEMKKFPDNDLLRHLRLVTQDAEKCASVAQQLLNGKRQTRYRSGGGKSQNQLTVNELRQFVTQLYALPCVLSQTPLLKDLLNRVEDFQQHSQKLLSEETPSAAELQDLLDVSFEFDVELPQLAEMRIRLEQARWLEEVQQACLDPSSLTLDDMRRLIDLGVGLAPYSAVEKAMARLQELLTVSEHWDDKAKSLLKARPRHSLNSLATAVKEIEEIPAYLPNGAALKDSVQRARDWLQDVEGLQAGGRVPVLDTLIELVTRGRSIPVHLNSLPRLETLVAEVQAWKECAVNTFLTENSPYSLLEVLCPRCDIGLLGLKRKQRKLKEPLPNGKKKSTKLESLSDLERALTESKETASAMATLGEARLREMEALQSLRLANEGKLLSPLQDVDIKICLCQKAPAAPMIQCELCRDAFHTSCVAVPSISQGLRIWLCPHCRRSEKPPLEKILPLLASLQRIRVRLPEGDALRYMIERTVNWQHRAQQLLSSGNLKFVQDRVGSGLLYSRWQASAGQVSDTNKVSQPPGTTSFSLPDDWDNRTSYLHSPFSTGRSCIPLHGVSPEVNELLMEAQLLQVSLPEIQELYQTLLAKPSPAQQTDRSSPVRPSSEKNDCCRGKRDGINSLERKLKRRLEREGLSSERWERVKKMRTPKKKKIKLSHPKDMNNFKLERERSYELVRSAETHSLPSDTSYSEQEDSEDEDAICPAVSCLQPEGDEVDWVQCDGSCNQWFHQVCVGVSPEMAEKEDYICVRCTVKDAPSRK
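qHTS format, multiple compound concentrations. Buffer 50 mM HEPES pH 7.5/0.01% Tween-20; 200 nM KDM5BΔAP final; 10 min compound preincubation; substrate-mix levels 12.5 µM peptide, 25 µM α-KG, 0.25 mM NAD⁺; 30 min RT; ΔRFU.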
SNCA expr inh = reduces expression of the alpha-synuclein gene; 0.17% of 140,000 active; Potency, µM (top dose mostly 57.2 µM), for inactives: at the highest dose activity change, negative = inhibition, most hits filed as inhibitors; HEK-293 SNCA-luciferase knock-in, luminescence, 24 h;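 note: potency is the fitted concentration of half-maximal effect; plate controls were DMSO cells for no effect and cell-free wells for full effect; nearly all actives have a fitted effect of over 45% in size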
SNCA viab count = reduces viability of HEK-293 SNCA reporter cells | Potency, µM (highest dose often 57.1 µM), inactives show at the top dose activity change, negative = cytotoxicity, actives largely listed as cytotoxic | HEK-293-SNCA-luc viability, GF-AFC fluorescence, 24 h | 0.12% of 150,000 active | AID 1671193;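 note: potency is the fitted concentration of half-maximal effect; 0% = DMSO-treated cells and -100% = medium-only wells without cells; nearly all actives have a fitted effect of over 30% in size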
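Cytotoxicity counterscreen: after 24 h compound treatment of genome-edited SNCA-luciferase HEK-293 cells, live-cell protease substrate GF-AFC read by fluorescence after 30 min; activity scaled between DMSO (0%) and medium-only (-100%), curves Hill-fitted.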
IP6K1 inh cnf = confirmation of human IP6K1 inhibitors. shares compounds with IP6K1 inhibitor. recombinant IP6K1 kinase, ADP-Glo luminescence, 2 h. Potency, µM (highest dose often 49 µM), without a hit: at the highest dose activity change, negative = inhibition, hits mostly inhibitors. 13% of 1,200 active. AID 1645852; note: potency is the fitted concentration of half-maximal effect; % is set by controls: 0 for no effect and ±100 for the full control effect; nearly all actives have a fitted effect of over 65% in size
* marks the source's active call; other numbers are inactive results; i = inactive; ? = inconclusive; nt = no result shown; [ ] = dose if it differs, or a comment. Unless noted, calls come from the whole dose curve; as a rule, active = well fitted curve in the direction sought with a large enough effect; inconclusive = small, poorly fitted or top-dose-only effect, or another doubt; inactive = no such curve, though single readings can be large; an effect the other way counts as inactive or inconclusive.

SMILES	IP6K1 inhibitor	KDM5B inhibitor	SNCA expr inh	SNCA viab count	IP6K1 inh cnf
Cc1ccc2c(CNCc3cccc(Cl)c3)c(C(=O)O)n(Cc3ccc(F)cc3Cl)c2c1	-27*	i	8%	-3%	17%
Cn1nnnc1Sc1ncnc2scc(-c3ccc(Cl)cc3)c12	nt	nt	nt	nt	1%
CC(=O)c1cccc(Nc2ncnc3c2cnn3C)c1	-38*	i	55%	-6%	?
CCOCC1(C)COc2ccc(C(=O)N(C)Cc3ccccc3)cc2N1 (centres undefined)	11	i	?	?	nt
COc1ccc(-c2noc(CN(C)S(=O)(=O)c3ccc(C)cc3)n2)c(OC)c1	nt	i	nt	nt	nt
FC(F)(F)c1ccccc1-c1nc(NCc2ccc(Cl)cc2)c2ccccc2n1	nt	nt	nt	nt	-2%
CC(Oc1ccccc1)C(=O)OCc1cc(=O)n2nc(C(C)C)sc2n1 (centres undefined)	-30*	i	20%	0%	-9%
O=C(c1ccc(N2CCCC(CO)C2)nc1)N1CCC(N2CCOCC2)CC1 (centres undefined)	-35*	?	-1%	7%	13%
COc1cccc(Cn2c(C)c(CNCc3ccccc3Cl)c(C(=O)O)c2C)c1	-27*	i	-20%	-2%	1%
CCC(=O)NCc1cc2c(nc1OC)CN(C1CCCC1)C2=O	-33*	?	4%	18%	-10%
CCCC1(CO)CCCN(Cc2cn3ccc(C)cc3n2)C1 (centres undefined)	8	?	24%	1%	nt
COCCN1C(=O)[C@H]2CN(Cc3ccc(OC)c(OC)c3OC)C[C@H]2C1=O	-14	i	-13%	10%	nt
Cc1nn(C)c(C)c1-c1ccnc(NCC2COc3ccccc3O2)n1 (centres undefined)	6	?	-26%	6%	nt
COc1ccc(-c2ccc3nc(-c4ccc(F)cc4F)oc3c2)c(OC)c1OC	-5	i	11%	0%	nt
CCn1c(=O)c2cc(C(=O)N(CC(C)C)CC(C)C)sc2c2ccccc21	-26*	i	-4%	16%	-8%
COc1ccccc1-c1ccc(C(=O)N2CCCC[C@H](N(C)C)C2)cc1	-31*	?	-8%	?	21%
Cc1csc(NC(=O)[C@@H]2CCC[C@@H](NC(=O)c3cccnc3)CN(C)C(=O)C2)n1	6	i	33%[87.6 µM]	-3%[87.6 µM]	nt
Cc1nc2cc(NS(=O)(=O)c3c(C)c(C)cc(C)c3C)ccc2o1	nt	i	nt	nt	nt
CCCCN(C)C(=O)c1c(C)sc2ccn(CCC)c(=O)c12	-7	?	21%	-3%	-24%
C=CCNC(=O)NC(=O)CN1CCSCC1	nt	i	nt	nt	nt
O=S(=O)(c1ccccc1)c1nc(-c2cccs2)oc1N1CCOCC1	nt	i	nt	nt	nt
Cc1c(O)nc(SCC(=O)Nc2ccc(Cl)cc2Cl)n(-c2ccc(F)cc2)c1=O	-27*	i	-3%	16%	?
CCNc1cc(N2CCC(CCC(=O)NCC3CC3)CC2)ncn1	20	i	?	12%	nt
O=Nc1c(-c2c(O)[nH]c3ccccc23)[nH]c2ccccc12	nt	nt	89%	?	1%
Cc1ccc(-c2ccsc2C(=O)N2CCN(S(=O)(=O)c3ccc(F)cc3F)CC2)cc1	nt	i	nt	nt	nt
SMILES	IP6K1 inhibitor	KDM5B inhibitor	SNCA expr inh	SNCA viab count	IP6K1 inh cnf
Cc1cccc(-c2nocc2CCC(=O)N2CCN(c3cccc(C)c3)CC2)c1	11	i	6%	-8%	nt
CN1CCN(c2cccc(Nc3nc4c(-c5ccc(S(C)(=O)=O)cc5)cccn4n3)c2)CC1	-11	nt	11%	22%	1%
O=C(NCC1CCCO1)c1nnn2cc(-c3ccccc3)[nH]c(=O)c12 (centres undefined)	7	?	2%	9%	nt
CCOc1ccc(CN(CCc2ccc3c(c2)OCO3)Cc2cc(OC)c(OC)cc2OC)cc1	-30*	?	-4%	-5%	51%
COc1cccc(CNC(=O)c2c(C)noc2-c2cccs2)c1	-7	?	7%	?	nt
CNC(=O)c1cccc(-c2cnc3[nH]cc(CC(=O)Nc4ccccc4Cl)c3c2)c1	-26*	i	56%[87.6 µM]	?	?
CCCc1noc(C(C)Sc2cc(C(N)=O)c3ccccc3n2)n1 (centres undefined)	nt	i	nt	nt	nt
CC(C)c1ccc(Nc2c(-c3ccsc3)nc3ccc(Cl)cn23)cc1	-31*	i	1%	10%	-11%
O=C(NC1CCCc2c1[nH]c1ccccc21)c1n[nH]c2c1CCC2 (centres undefined)	-13	?	41%	-3%	nt
CCc1nnc(NS(=O)(=O)c2ccc(NC(=S)NC(=O)/C=C/c3ccc(F)cc3)cc2)s1	-29*	nt	nt	-6%	21µM*
COc1ccc(NC(=O)C(=O)c2c(C)n(C)c3ccccc23)cc1OC	nt	i	nt	nt	nt
Clc1ccccc1C1(c2ccnc(C3CC3)n2)CCNCC1	5	i	-6%	?	nt
CCc1ccc(C(=O)Nc2cc(CN3CCN(C)CC3)cc(C(F)(F)F)c2)cc1C#Cc1cnc2ccnn2c1	-39*	nt	24µM*	?	?
CCc1ocnc1C(=O)N1C[C@H]2OC(=O)N(CCCN3CCOCC3)[C@H]2C1	-72*	i	15%	7%	-11%
O=C1NC(=O)/C(=C/c2ccc3c(c2)OC(F)(F)O3)S1	-37*	nt	119%	-5%	?
COc1cccc(-c2cn3c(n2)N(C(=O)Cn2ccnc2)CCC3)c1	2	i	71%	9%	nt
CCOC(=O)c1cccc(NC(=O)c2oc3c(c2C)-c2nn(CC)cc2CC3)c1	-28*	?	34%	3%	?
CCC[C@H](NC(=O)C(C#N)=Cc1cccc(Br)n1)c1ccccc1	nt	nt	?	?	?
CCc1nn(CC(=O)N2CCN(c3cccc(C)c3C)CC2)c(=O)c2cc3sccc3n12	-29*	i	-6%	14%	-15%
COc1ccc(CC(=O)N2CCC[C@H]2c2nc(-c3ccc(OC)c(OC)c3)no2)cc1Cl	9	?	38%	-2%	nt
COc1ccc(C(=O)N2CCc3nc(C4CC4)nc(-c4ccc(OC)cc4)c3C2)cc1	-11	i	-13%	-21%	nt
Nc1nc2c(s1)C(c1cccc(F)c1)CC(=O)N2 (centres undefined)	-31*	i	68%	0%	?
CCCCc1nn(CC(=O)NCC2Cc3ccccc3CN2C)c(=O)n1CC (centres undefined)	-30*	?	-8%	-5%	-7%
Cc1ccc2[nH]cc(C(C(=O)O)N3CCc4ccccc4C3)c2c1 (centres undefined)	nt	i	nt	nt	nt
CC(C)Cc1nc2nccc(-c3ccc(F)cc3)n2n1	3	?	0%	8%	nt
Cc1ccc([C@H]2Nc3ccc(S(=O)(=O)Nc4cccc(Cl)c4C)cc3[C@H]3C=CC[C@H]32)cc1	-27*	?	-10%	-19%	-5%
Cc1nnsc1C(=O)Oc1ccc(Cl)cc1	-26*	?	-11%	6%	-4%
Cn1c(=O)c(-c2cccc(Cl)c2)c(O)c2ccccc21	nt	i	nt	nt	nt
